# Shown is part of a subset that was picked to be rich in hits.
# Marburg entry inh: inhibitors of Marburg virus binding or cell entry. Marburg virus pseudotyped entry inhibition, cell reporter. Potency, µM (doses to about 37.8 µM), actives largely listed as inhibitors. 1.8% of 300,000 active. AID 540276; calls by dose curve; tested in HEK293 cells
# AMA1 RON2 block: disrupts binding of P. falciparum AMA1 to RON2; AlphaScreen AMA1-biotinylated RON2 peptide binding; Potency, µM (titrated, usually from 58.2 µM), actives largely listed as inhibitors; 0.2% of 360,000 active; AID 720542; active = well fitted inhibition curve with a large enough effect; inconclusive = small, poorly fitted or top-dose-only effect; inactive = no such curve, though single readings can be large or run the other way; note: nearly all actives have a fitted effect of over 45% in size
#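 AMA1 (3D7) with his tag at 25 nM final met compounds first, then biotinylated RON2 peptide at 25 nM; detection used donor plus acceptor beads, 10 µg/mL apiece, read by AlphaScreen after 30 min at room temperature.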
# LASV entry inh: inhibitors of Lassa virus binding or cell entry; Lassa virus pseudotype entry inhibition, cell reporter; Potency, µM (doses to about 37.9 µM), actives largely listed as inhibitors; 1.2% of 300,000 active; AID 540256; calls by dose curve; tested in HEK293 cells; note: nearly all actives have a fitted effect of over 50% in size
# Shiga toxin inh: inhibitors of Shiga toxin in Vero cells. Vero cells, Shiga toxin protein synthesis inhibition reporter. inhibition, % at 38.7 µM. 9.2% of 290,000 active; in the data active = inhibition mostly above about 28%, no sharp cut-off; inactive = mostly below about 43%
# Cycloheximide cs: affects cycloheximide protein synthesis inhibition readout, counter-screen | cell reporter, cycloheximide protein synthesis inhibition counterscreen | max response, % | AID 2314 | 12% of 300,000 active; in the data active = max response mostly above about 13%, no sharp cut-off; inactive = mostly below about 14%; note: read at 38.3 µM for the half of the compounds with a filed dose
# Hits are given with their value; . = inactive; ? = inconclusive; / = no result shown; + = active, no number; [ ] = remark or other dose.
SMILES,Marburg entry inh,AMA1 RON2 block,LASV entry inh,Shiga toxin inh,Cycloheximide cs
Cc1ccc(Cc2ccccc2C(=O)O)cc1,.,.,.,/,/
O=C(NCCN1Cc2ccccc2C1=O)c1cccs1,?,.,?,47,21
O=C(NCc1ccc(F)cc1)c1ccc(NC(=O)C2CCCO2)cc1 (stereo not given),.,.,.,.,.
COc1cc(-c2cc(=O)c3ccccc3o2)ccc1O,/,.,/,61,37
CCOc1ccc(N(C)Cc2cc(=O)oc3ccc(OCC)cc23)cc1,?,25µM,?,.,.
CCOC(=O)C1CCN(C(=S)NC(=O)c2cccs2)CC1,.,.,/,.,29
O=c1[nH]nc(-c2ccc(F)cc2)cc1-c1ccccc1,.,.,?,.,.
O=[N+]([O-])c1cccc(C2NCC(c3ccccc3Cl)c3c2[nH]c2ccccc32)c1 (stereo not given),?,?,14µM,.,.
O=[N+]([O-])c1cc(C(F)(F)F)ccc1NCCc1c[nH]c2ccccc12,?,?,.,54,10
O=C(N/N=C/c1c(Cl)cccc1Cl)c1ccc(F)cc1,.,.,.,.,.
COc1cc(NC(=O)C2=C(C)OCCS2)c(Cl)cc1C(=O)NCCN(C)C,10µM,.,.,.,.
COc1ccc(CNC(=O)c2ccc(NC(=O)C3CCCO3)cc2)cc1 (stereo not given),.,.,.,26,.
CC(=O)c1sc2nc(-c3ccccc3)cc(C)c2c1N,.,.,.,.,.
COc1cccc(C(=O)Nc2ccccc2C(=O)OCc2cc(=O)n3nc(C4CC4)sc3n2)c1,/,/,.,/,/
Nc1ncnc2c1ncn2[C@@H]1O[C@H](CNCc2ccc(-n3cccn3)cc2)[C@@H](O)[C@H]1O,/,.,/,/,/
COc1ccc(-n2c(SCC(=O)N3CCC(C)CC3)nc3c([nH]c4ccccc43)c2=O)cc1,/,/,.,/,/
CCN(CC)c1ccc(NC(=O)Nc2cccc3ccccc23)cc1,?,?,.,.,15
O=C(CSc1ccc(Cl)cc1)NCc1ccco1,/,.,/,.,32
CCn1c2ccccc2c2cc(NC(=O)C(C)OC(=O)c3ccc(NC(=O)CC#N)cc3)ccc21 (stereo not given),/,.,/,/,/
Cc1ccc(C)c(NC(=O)C2CC(Cl)=CCC2C(=O)O)c1 (stereo not given),.,.,.,.,.
COCCNC(=O)CCn1nc(-c2ccc(C)cc2)ccc1=O,.,.,.,.,.
CCOc1ccc(NC(=O)Nc2cccc(C)n2)cc1,?,.,.,72,28
Nc1ncnc2c1ncn2CCc1ccccc1,?,.,.,44,29
CC(=O)c1cccc(NC(=S)NCCc2ccc(F)cc2)c1,.,.,.,.,.
O=C(CCCc1ccccc1)N1CCc2ccccc21,?,.,?,109,49
SMILES,Marburg entry inh,AMA1 RON2 block,LASV entry inh,Shiga toxin inh,Cycloheximide cs
O=C(c1[nH]ncc1-c1ccccc1)C1CO1 (stereo not given),.,.,.,.,.
CC(C)(Oc1ccc(Cl)cc1)C(=O)NNC(=O)c1ccc(Br)o1,.,.,.,.,15
O=C(C=Cc1ccc(Cl)s1)c1ccc(Cl)s1,.,.,.,/,/
O=C(N/N=C/c1ccc(N2CCOCC2)cc1)c1ccc(O)cc1,/,.,/,72.9,36.6
O=C(c1cc2c(s1)CCCC2)N1CCC2(CC1)OCCO2,.,.,.,76,22
CCCCc1nc2c(c3c1C[C@H](C)OC3)CN(S(=O)(=O)c1ccc(C)cc1)CC2,.,/,?,/,/
O=C(/C=C/c1cccs1)Nc1nc(-c2ccccc2)cs1,?,.,.,62.7,40.0
COc1ccc(C(=O)C2CCCN(Cc3ccccn3)C2)c(OC)c1 (stereo not given),/,.,/,.,.
COc1ccc2c(c1)c1c(c(=O)n(-c3ccccc3C)c(=O)n1C)n2C,/,/,.,/,/
Cc1ccc(OCCNC(=O)CNC(=O)c2ccccc2Cl)cc1,.,.,.,/,/
COc1ccc(NC(=O)C23CCC(C)(C(=O)O2)C3(C)C)cc1 (stereo not given),.,.,.,.,.
O=C(Cn1nc(C(=O)O)c2ccccc2c1=O)c1c[nH]c2ccccc12,.,.,.,34.7,9.4
O=C(OCC1OC(OC(=O)c2cc(O)c(O)c(OC(=O)c3cc(O)c(O)c(O)c3)c2)[C@@H](OC(=O)c2cc(O)c(O)c(OC(=O)c3cc(O)c(O)c(O)c3)c2)C(OC(=O)c2cc(O)c(O)c(OC(=O)c3cc(O)c(O)c(O)c3)c2)C1OC(=O)c1cc(O)c(O)c(OC(=O)c2cc(O)c(O)c(O)c2)c1)c1cc(O)c(O)c(OC(=O)c2cc(O)c(O)c(O)c2)c1 (stereo not given in full),0.35µM,/,11µM,/,/
O=C(N/N=C/c1ccc(OC(=O)c2ccccc2Cl)cc1)c1cc(O)cc(O)c1,.,?,.,.,.
O=C(NCc1cccs1)C1CC(c2ccc(F)cc2)=NO1 (stereo not given),.,.,.,49,28
CCc1nc2ccc(C(=O)NCCCN3CCCC3=O)cn2c1N(C)C(=O)Nc1ccccc1OC,/,.,/,/,/
O=C(c1cnc(N2CCOCC2)c2ccccc12)N1CCN(c2ccc(F)cc2)CC1,/,/,.,/,/
CC(=O)Nc1sc2c(c1C(c1ccc(Cl)cc1)N1CCOCC1)CCCC2 (stereo not given),?,.,?,.,.
CC(=O)c1ccc(S(=O)(=O)NCCC(=O)NC(C)c2ccncc2)cc1 (stereo not given),/,.,/,/,/
COC1(OC)C(/C=C/c2ccc(Cl)cc2)C(C#N)(C#N)C1(OC)OC (stereo not given),?,.,?,41,19
CC(=O)Nc1ccc(-c2ccnc3c2CC(C)(C(=O)NCc2ccc(N4CCN(C)CC4)cc2)O3)cc1 (stereo not given),/,.,/,/,/
CC(=O)c1ccc(NC(=O)Nc2cccc(Cl)c2)cc1,.,.,.,60.6,36.7
CCc1ccccc1NC(=O)Cn1c(=O)n(CCc2ccccc2)c(=O)c2sc3ccccc3c21,.,/,.,/,/
CCOc1ccc(CC(=O)Nc2sc(Cc3ccccc3)cc2C(N)=O)cc1OCC,?,.,.,.,.
Cc1cc(NC(=O)NC(=O)c2cccc(OC(F)(F)C(F)F)c2)n[nH]1,.,.,.,69,27
SMILES,Marburg entry inh,AMA1 RON2 block,LASV entry inh,Shiga toxin inh,Cycloheximide cs
Nc1ccc(C(=O)c2cccs2)cc1[N+](=O)[O-],/,.,/,71,28
Cc1ccc(NC(=O)COC(=O)C2=NN(c3ccccc3)C(=O)CC2)c(Br)c1,.,.,.,/,/
CCC/C(O)=C1\C(=O)CC(C)(C)CC1=Nc1ccc(OC)cc1OC,2µM,.,.,.,.
CCc1ccc(-n2c(=O)c3c4c(sc3n(CC(=O)NC(C)CC)c2=O)CCCC4)cc1 (stereo not given),?,/,.,/,/
COc1cc2c(cc1OC)CN(C(=O)COc1ccccc1C#N)CC2,.,.,.,.,22
Cc1ccc(/C=N/NC(=O)CSc2nc3ccccc3s2)o1,?,.,.,.,12.2
O=C(Cn1ccsc1=NC(=O)c1ccco1)c1ccccc1,.,.,.,.,24
COCCC(=O)N1CCC(Oc2ccc(C(=O)NCCC3=CCCCC3)cc2)CC1,/,.,/,.,19
CC(=O)OCCN(CCCn1c(-c2ccncc2)nc2ccccc21)c1nc(CN2CCCCC2)cs1,/,.,/,.,.
Cc1cc(C(=O)CSc2n[nH]c(N)n2)c(C)n1-c1cccc(F)c1,.,.,.,73,20
COc1ccc(S(=O)(=O)Nc2cc3c4c(oc3c3ccccc23)CCCC4=O)cc1,?,.,7.08µM,.,.
NC(=S)N/N=C/c1ccc(/C=N/NC(N)=S)cc1,/,.,/,.,.
COC(=O)COc1ccc2cc(-c3ccc(OC)cc3)c(=O)oc2c1,/,.,/,.,.
COc1ccc(NC(=O)CS(=O)(=O)c2cn(CC(=O)N3CCOCC3)c3ccccc23)cc1,.,.,.,.,.
Cc1ccc(O)c(NC(=O)C2=CC(c3ccco3)=NS(=O)(=O)N2C)c1,.,.,.,.,.

# Assay outcomes (PubChem)
